17 sequences from the OligoGym collection can be followed below.
Further: reference of the scale not given here.

The first test concerns the target C3orf33. The test can be described thus: pooled miR-30 sensor sort-seq; sequence = guide strand. The following applies: shRNA.
As to TTGTTCATGTTGTCTTTCCATA, the sensor-assay potency score (higher = more potent) was -1.3.

Take TAACTTTCTTTTTTCAAGCTGA: the sensor-assay potency score (higher = more potent) was -0.0803.

Consider TTCTTTTTCAGAGTCTTCCTTC, for which the sensor-assay potency score (higher = more potent) came to 0.254.

With TAAATTTTGATGTCAGTCGAAT, the sensor-assay potency score (higher = more potent) is -0.673.

On to TTGAATTTTTCTAAGTAACTTT, for which the sensor-assay potency score (higher = more potent) was -0.235.

The sequence TTTAGCTCTTTTTGTAACCATG displayed a sensor-assay potency score (higher = more potent) of -1.58.

TACTCCAGCCAACTTAACCAGC came in with a sensor-assay potency score (higher = more potent) of -1.6.

In turn, TCAAGCTGAAATCTGATCCTGT showed a sensor-assay potency score (higher = more potent) of 0.793.

In the case of TTTGATGTCAGTCGAATGCTTC, the sensor-assay potency score (higher = more potent) was -0.51.

Sequence TATAAGTTCTCTGAACTTCAGT returned a sensor-assay potency score (higher = more potent) of -0.164.

With TTTTTCATAATAACTTTCTTTT, the sensor-assay potency score (higher = more potent) was -0.968.

The sequence TTAACAAGAACAGTTTTGCCAA came in with a sensor-assay potency score (higher = more potent) of -0.169.

For the next test, the target named is C3orf64. The description is as above. The note with it: shRNA.
On to TATAACATGGTCCTATAGCTTG, for which the sensor-assay potency score (higher = more potent) is -1.11.

In turn, TTAGTTGATCTAAAAACCCAAG showed a sensor-assay potency score (higher = more potent) of -1.13.

For TATAGGTCTGAAGTTGAGCTGA, the sensor-assay potency score (higher = more potent) came out at 0.14.

Sequence TAACATGTTGTAATTCTTCTTA had a sensor-assay potency score (higher = more potent) of 0.391.

TATAGCTTTGTAGCTCAGCAAA gave a sensor-assay potency score (higher = more potent) of -1.7.
